# Measured values from PubChem BioAssay AID720709 (National Center for Advancing Translational Sciences (NCATS), 2013).
# Hit rate of the full screen: of about 360,000 compounds, about 520 (0.14%) were called active. Another 3% or so got no clear call; they are omitted. This excerpt belongs to a sample that is enriched for actives. Values without a mark were called inactive. The call rests on the fitted dose curve; in most records, active means well fitted inhibition curve with a large enough effect; inconclusive means small, poorly fitted or top-dose-only effect; inactive means no such curve, though single readings can be large or run the other way.
# Biological target: Rap guanine nucleotide exchange factor 3 (Homo sapiens) (UniProt O95398)
# Assay: qHTS for Antagonist of cAMP-regulated guanine nucleotide exchange factor 3 (EPAC1): primary screen; further: nearly all actives have a fitted effect of over 50% in size
# Conditions: EPAC1 GEF assay, Rap1b-BODIPY-GDP exchange fluorescence; series mostly up to 115 µM; activity change, negative = inhibition: at the top concentration
# Source text: In multi-cellular eukaryotic organisms, the effects of cAMP are transduced by two ubiquitously-expressed intracellular cAMP receptors, the classic protein kinase A/cAMP-dependent protein kinase (PKA/cAPK) and the more recently discovered exchange protein directly activated by cAMP/cAMP-regulated guanine nucleotide exchange factor (EPAC/cAMP-GEF). Both PKA and EPAC are ubiquitously expressed in all tissues, and an increase in intracellular cAMP levels will lead to the activation of both PKA and EPAC. Therefore, careful dissections of the individual role and relative contribution of EPAC and PKA within the overall cAMP signaling in various model systems are critical for further elucidating the mechanism of cAMP signaling. To date no EPAC-specific antagonists and agonist, as well as isoform-specific agonists have been reported, and developing EPAC-specific pharmacological probes to determine the physiological functions that EPAC play in the overall cAMP-mediated signaling remains a major challenge within the research field. Furthermore, identified regulators of EPAC may lead to new mechanism-based therapeutic strategies specifically targeting the EPAC / cAMP-signaling components as EPAC has been implicated to play important roles in major human pathological conditions such as diabetes, heart disease, and cancer. This qHTS will be used to screen the Molecular Libraries Small Molecule Repository (MLSMR) as a concentration-titration series using the NCGC unique quantitative screening (qHTS) platform to find inhibitors for EPAC1. In addition, this assay will also be used as a counterscreen for the EPAC2 qHTS. This fluorescent based assay is developed and validated for EPAC1 that measures exchange using EPAC effector Rap1 complex with BODIPY-GDP, a GDP analog with a tethered fluorophores. Inhibitors are identified by monitoring the change in fluorescence signal as the exchanged free BODIPY-GDP has a reduced fluorescence compared to Rap1-bound BODIPY-GDP. Decrease in signal (inhibition) is the desired outcome for the EPAC1 antagonist while no activity in this assay is desired for the EPAC2 antagonist counterscreen. de Rooij, J., Zwartkruis, F. J., Verheijen, M. H., Cool, R. H., Nijman, S. M., Wittinghofer, A., and Bos, J.L. (1998) Nature 396, 474-477 [2] Kawasaki, H., Springett, G. M., Mochizuki, N., Toki, S., Nakaya, M., Matsuda, M., Housman, D. E., and Graybiel, A. M. (1998) Science 282, 2275-2279 NIH Chemical Genomics Center [NCGC] NIH Molecular Libraries Probe Centers Network [MLPCN] MLPCN Grant: NS066510 Assay Submitter (PI): Xiaodong Cheng, The University of Texas, Medical Branch
# Briefly, three uL of reagents (100 nM EPAC1, 250 nM RAP1B-BODIPY-GDP, 50 uM GDP) were dispensed into a 1536-well Greiner black solid-bottom medium binding assay plate. Controls and test compounds (23 nL) were transferred to the plate via a Kalypsys pin tool equipped with a 1536-pin array. The plates were centrifuged at 1,000 rpm for 15 seconds followed by 5 minute incubation at room temperature. The assay plates were read at 5 minute intervals for 30 minutes in the ViewLux plate reader using 480nm excitation and 540nm emission filters. The results were normalized to the […] positive control ATA and DMSO.
# Potency means the concentration at half of the fitted maximal effect.
# Chain of Rap guanine nucleotide exchange factor 3 (Homo sapiens) (O95398 whole entry, looked up): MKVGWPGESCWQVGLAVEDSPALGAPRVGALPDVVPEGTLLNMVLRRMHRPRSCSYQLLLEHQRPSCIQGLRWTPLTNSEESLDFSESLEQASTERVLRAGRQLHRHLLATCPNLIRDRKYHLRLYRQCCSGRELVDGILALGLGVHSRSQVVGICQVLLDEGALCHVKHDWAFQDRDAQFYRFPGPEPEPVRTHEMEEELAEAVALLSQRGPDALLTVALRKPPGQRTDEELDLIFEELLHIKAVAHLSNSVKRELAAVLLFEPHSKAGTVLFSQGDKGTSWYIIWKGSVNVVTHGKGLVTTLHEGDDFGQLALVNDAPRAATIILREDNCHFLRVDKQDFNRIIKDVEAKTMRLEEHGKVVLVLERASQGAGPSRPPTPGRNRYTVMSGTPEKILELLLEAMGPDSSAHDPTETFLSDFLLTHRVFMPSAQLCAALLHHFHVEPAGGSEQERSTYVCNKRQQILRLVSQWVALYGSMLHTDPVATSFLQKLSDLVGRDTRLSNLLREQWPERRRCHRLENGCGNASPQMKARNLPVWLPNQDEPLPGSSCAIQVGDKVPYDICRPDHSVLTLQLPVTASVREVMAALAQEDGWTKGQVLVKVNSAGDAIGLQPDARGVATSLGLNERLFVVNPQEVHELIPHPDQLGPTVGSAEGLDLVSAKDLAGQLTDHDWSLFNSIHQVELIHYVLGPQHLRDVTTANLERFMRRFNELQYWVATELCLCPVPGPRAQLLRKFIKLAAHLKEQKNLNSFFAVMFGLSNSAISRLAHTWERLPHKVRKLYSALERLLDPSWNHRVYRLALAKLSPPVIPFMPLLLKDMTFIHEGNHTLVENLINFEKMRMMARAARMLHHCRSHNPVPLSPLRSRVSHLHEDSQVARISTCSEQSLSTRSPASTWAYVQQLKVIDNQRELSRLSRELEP
Compound,"activity change, negative = inhibition [%]",Potency
CC(=O)OCC(C)n1c(=O)c2ccccc2n1C(C)=O (stereo not given),14.3,–
COc1cccc(/C=N/Nc2ccc(S(=O)(=O)Nc3ccccc3C(=O)O)cc2[N+](=O)[O-])c1O,–,25.1 µM (active)
CCC(=O)N1Cc2cc(C(=O)NCc3cccc(F)c3)nc(-c3cccc(C4=CCCC4)c3)c2[C@H]1CCO,-8.22,–
COC(=O)c1ccc2nc(-c3ccc(C)cc3)c(Cc3ccc(OC)cc3C)n2c1,-20.7,–
NC1=CC(=O)C(=O)c2cccnc21,–,56.2 µM (active)
CCC(C)CN1C(=O)CSCC1(C)C(=O)NCc1ccccc1 (stereo not given),-4.93,–
O=C(Nc1ccc(F)cc1)C(CCc1ccccc1)N1CCN(CC(=O)N2CCCC2)CC1 (stereo not given),1.09,–
Oc1cccc2cc(-c3ccncc3)cnc12,3.21,–
Nc1[nH]c(C(=O)c2ccccc2)c(-c2ccc(Br)cc2)c1C(=O)NC1CC1,-28.1,–
COC(=O)C1(C(=O)OC)C/C=C\CN(S(=O)(=O)c2ccccc2[N+](=O)[O-])CCC1,-24.3,–
CCOc1ccc(CCN2C(=S)N([C@@H](CC(C)C)CN3CCC[C@@H]3CN3C(=S)NC[C@@H]3Cc3ccc(O)cc3)C[C@@H]2Cc2ccc(O)cc2)cc1,-20.9,–
CC(C)(C)C1CCC(=O)N2CCC[C@]2(c2ccccc2)C1 (stereo not given in full),-18.9,–
CCCc1nc2ccccc2n1C(C)C(=O)NC(C)(C)C (stereo not given),1.55,–
C[N+](C)(C)CCNC(=O)c1c[nH]c2ccccc12,-10.3,–
COC(=O)[C@@]12C[C@@H](CC(=O)NCCCCc3ccccc3)C(=O)N(Cc3ccccc3)C1=CCC(C)(C)C2,0.731,–
CCOC(=O)[C@]12CCCC=C1N(CCC1=CCCCC1)C(=O)[C@H](CC(=O)NCCCCc1ccccc1)C2,-11.2,–
CCOC(=O)[C@]12CCC=C1N(Cc1ccco1)C(=O)[C@H](CC(=O)N1CCSCC1)C2,-20.2,–
COc1ccc(-c2cc3n(n2)CCc2nc4ccccc4n2-3)cc1,3.51,–
COC(=O)[C@]12CCCCC=C1N(Cc1ccc3c(c1)OCO3)C(=O)[C@H](CC(=O)NCc1cccs1)C2,8.77,–
COc1ccc(C(=O)Nc2cccc(/C=C(/CCC(=O)O)c3nc4ccccc4s3)c2)cc1,–,35.5 µM (active)
COc1ccc(CC(N)c2csc(NC(=O)NC(c3ccccc3)c3ccccc3)n2)cc1 (stereo not given),-11.6,–
CN(C)S(=O)(=O)c1cccc(C(=O)OCC(=O)N2CCCC2=O)c1,-1.48,–
COC(=O)c1ccc2c(c1)S(=O)(=O)NC2C (stereo not given),1.42,–

Compound,"activity change, negative = inhibition [%]",Potency
CCc1nnc(NS(=O)(=O)c2ccc(NC(=S)NC(=O)c3cccs3)cc2)s1,-18.7,–
COc1cccc(CNC(=O)[C@@H]2CCCN2C(=O)[C@@H]2CCCN2C(=O)c2ccccc2)c1,-7.07,–
Nc1nc2c(Br)ccc(Br)c2cc1C(=O)NCCc1ccccc1,-1.34,–
O=C(NCc1ccc(F)cc1F)[C@@H]1CCCN1C(=O)[C@@H]1CCCN1C(=O)c1cccc(Cl)c1,5.96,–
COC(=O)[C@@]12C[C@@H](CC(=O)NCc3cccc(C(F)(F)F)c3)C(=O)N(Cc3ccco3)C1=CCC(C)(C)C2,-20.9,–
O=S1(=O)CC(N2CCN(CCO)CC2)CN1Cc1cn(Cc2cccc(Cl)c2)nn1 (stereo not given),-1.43,–
CCOC(=O)[C@]12CCCC=C1N(CCC1=CCCCC1)C(=O)[C@H](CC(=O)N1CCOCC1)C2,-4.03,–
COC(=O)[C@]12CCCCC=C1N(Cc1ccc3c(c1)OCO3)C(=O)[C@H](CC(=O)N1CCOCC1)C2,-8.74,–
COc1ccc(NC(=O)C(c2ccncc2)n2c(=O)c(-c3cc4ccccc4[nH]3)nc3ccccc32)cc1 (stereo not given),-8.06,–
CCCCNC(=O)OC1CC2CC1[C@H]1CCCCN1C2=O (stereo not given in full),-17.4,–
CC1(C(=O)NCc2ccccc2)CSCC(=O)N1CCCN1CCOCC1 (stereo not given),-14.7,–
Nc1nc2ncccn2c1-c1ccccc1,-20.8,–
CSCCC(C(=O)NC(C)(C)C)n1c(-c2ccccc2)nc2ccccc21 (stereo not given),5.22,–
CCC(C)Cn1c(O)cc2nn(-c3nc4ccccc4s3)c(=O)c-2c1C (stereo not given),–,50.1 µM (active)
O=C1Nc2ccccc2-n2nnnc2C1N1CCN(c2cccc(C(F)(F)F)n2)CC1 (stereo not given),-11.1,–
O=c1[nH][nH]c2c1[C@H](c1ccc(Cl)cc1)O[C@H](CCc1ccccc1)C2,-17.2,–
COC(=O)c1ccc2nc(-c3ccc(F)cc3)c(Cc3ccc(C)cc3)n2c1,4.03,–
CCC(c1nc2ccccc2[nH]1)n1c(=O)c(-c2cccs2)nc2ccccc21 (stereo not given),12.6,–
COc1ccc(N2c3ccccc3CN(Cc3ccccc3)[C@@H](C)[C@H]2Cc2ccc(-c3ccccc3)cc2)cc1,18.8,–
O=C(C(=O)N1CCN(c2ccccc2)CC1)c1ccc2c(c1)OCO2,1.25,–
CCOC(=O)c1cc2cc(OC)ccc2n1C1CCN(C)CC1,-3.06,–
CCC(c1nnnn1-c1ccc2c(c1)OCCO2)N1CCN(c2ccc(C(F)(F)F)cn2)CC1 (stereo not given),-0.835,–
